Assay outcomes as filed in PubChem BioAssay.
TDP1 cell noCPT: qHTS for Inhibitors of human tyrosyl-DNA phosphodiesterase 1 (TDP1): qHTS in cells in absence of CPT | Potency, µM (titrated, usually from 46.2 µM), for inactives: top-dose activity change, negative = growth inhibition, hits mostly inhibitors | 15% of 420,000 active | DT40 Tdp1-/- hTDP1 cells, no CPT, ATP luminescence, 48 h; note: nearly all actives have a fitted effect of over 55% in size
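Cells were dispensed at 400 per well, compounds added by pin tool, plates incubated ≥48 hr at 37 °C, then CellTiter-Glo added for 30 min at room temperature before luminescence reading. Line: DT40 Tdp1-/- complemented with hTDP1; camptothecin omitted.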
DT40 TDP1 CPT: DT40-hTDP1 cell growth loss with CPT. AID 686979. Potency, µM (titrated, usually from 46.2 µM), inactives show at the highest dose activity change, negative = growth inhibition, actives largely listed as inhibitors. chicken DT40 Tdp1-/-;hTDP1 cells + 20 nM CPT, ATP luminescence, 48 h. 12% of 420,000 active; note: nearly all actives have a fitted effect of over 55% in size
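Chicken DT40 Tdp1-/- cells complemented with human TDP1, 400 cells/well, exposed to compounds plus 20 nM camptothecin for at least 48 h at 37 C; viability read as ATP content by CellTiter-Glo luminescence.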
KB-V1 MDR tox: kills drug-selected multidrug resistant KB-V1 cells; KB-V1 MDR cells viability, CellTiter-Glo, 72 h; Potency, µM (titrated, usually from 46.1 µM), hits mostly cytotoxic; 3.4% of 400,000 active; AID 1347076; note: nearly all actives have a fitted effect of over 60% in size
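Following 72 h at 37 degrees C with compound, KB-V1 cell viability was read by CellTiter-Glo luminescence, medium being phenol-red-free DMEM plus 10% FBS; concentration-response parameters came from normalized, curve-fitted qHTS data.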
KB-3-1 tox: KB-3-1 parental cell cytotoxicity | KB-3-1 viability, CellTiter-Glo ATP luminescence, 72 h | Potency, µM (series often up to 46.1 µM), usual class: cytotoxic | 1.4% of 400,000 active | AID 1347075; note: nearly all actives have a fitted effect of over 60% in size
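72 h, 37 °C compound treatment of KB-3-1 parental cells; CellTiter-Glo added, 10 min, luminescence read. Data corrected against DMSO-only plates and normalized before curve fitting.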
HT1080-NT tox: kills 2HG-producing HT-1080-NT fibrosarcoma cells. HT-1080-NT fibrosarcoma viability, CellTiter-Glo ATP luminescence, 48 h. Potency, µM (highest dose often 46.1 µM), for inactives: top-dose activity, negative = less viability, most hits filed as cytotoxic. 1.6% of 360,000 active;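 note: NT is the 2HG producing partner of a matched IDH1 knockdown line; 0% = DMSO-treated cells and -100% = media-only wells without cells; nearly all actives have a fitted effect of over 55% in size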
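Compounds were tested in concentration-response format on HT-1080-NT cells for 48 hours at 37 degrees C. Cell viability came from CellTiter-Glo luminescence; curves were classified by r2, response magnitude and activity.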
HT1080 IDH1KD tx: kills HT-1080 cells with IDH1 knockdown | HT-1080 IDH1 knockdown viability, ATP luminescence, 48 h | Potency, µM (titrated, usually from 46.1 µM), without a hit: top-dose activity, negative = toxicity, most hits filed as cytotoxic | 2% of 360,000 active | AID 686971;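 note: 0% = DMSO wells and -100% = cell-free medium wells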
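Cytotoxicity counter-line: IDH1KD HT-1080, 48 h, CellTiter-Glo. Curves classed by r2, magnitude and activity.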
Starred values were filed as active, the others as inactive; i = inactive; ? = inconclusive; nt = no result shown; ! = repeats disagree. This is a sample that favours compounds with a hit; in the whole collection about 19% have one here. Calls come from the whole dose curve; as a rule, active = well fitted curve in the direction sought with a large enough effect; inconclusive = small, poorly fitted or top-dose-only effect, or another doubt; inactive = no such curve, though single readings can be large; an effect the other way counts as inactive or inconclusive. Unless noted, % is set by controls: 0 for no effect and ±100 for the full control effect; potency is the fitted concentration of half-maximal effect.

SMILES	TDP1 cell noCPT	DT40 TDP1 CPT	KB-V1 MDR tox	KB-3-1 tox	HT1080-NT tox	HT1080 IDH1KD tx
CC12C=CC(=O)C=C1CC(O)C1C2CCC2(C)C1CCC2(C)O (stereo unspecified)	-13%	6%	i	?	13%	13%
COc1ccc(C(=O)O)cc1OC	-1%	16%	i	i	4%	5%
Cc1ccsc1C(=O)C1CCCN(Cc2cc3ccccc3o2)C1 (stereo unspecified)	?	?	i	i	-2%	-1%
COC(=O)C1=C(c2ccc(F)cc2OCc2ccccc2)C[C@@H]2CC[C@H]1N2C(=O)NCc1ccccc1Cl	?	?	i	i	-3%	-15%
O=c1[nH]c(=S)[nH]c(O)c1/C=C1/C=c2ccccc2=N1	8.2µM*	7.3µM*	i	?	?	?
Oc1c(Cl)c(Cl)c(Cl)c(Cl)c1Cl	21µM*	?	?	i	?	?
CCCCn1c(N)c(C(=O)OCC2CCCO2)c2nc3ccccc3nc21 (stereo unspecified)	18µM*	18µM*	i	i	?	-17%
Cc1cccc(N2CCN(C(=O)c3ccc(CNc4c(N5CCC(C)CC5)c(=O)c4=O)cc3)CC2)c1C	16µM*	?	i	i	-1%	-2%
COCCNC(=O)N1[C@H]2CC[C@@H]1C(C(=O)OC)=C(c1cccc(C#N)c1)C2	-5%	-2%	i	i	0%	4%
CCCN(c1ccc(C(C)C)cc1)S(=O)(=O)c1ccc2c(c1)CCN2C(=O)CC	7.3µM*	?	i	i	nt	nt
CC(C)CCCC(C)C1CCC2C3C(=O)C=C4CC(O)CC[C@@]4(C)C3CC[C@@]12C (stereo partly specified)	-28%	-14%	nt	nt	nt	nt
CC(=O)OC1C(O)C(C)OC(OC2C(OC(=O)C3CCC4C(C3)OC3(CC(OC(=O)/C=C/c5ccccc5)C(C)CO3)C43CO3)OC(C)C(O)C2OC(C)=O)C1O (stereo unspecified)	0.073µM*	0.15µM*	?	0.18µM*	0.13µM*	0.065µM*
CCOC(=O)[C@]12Cc3cc(C)ccc3[C@H]1N(CCC(=O)OC)C(=O)c1cc(OC)ccc12	8.2µM*	10µM*	21µM*	18µM*	23µM*	18µM*
COC(=O)C1=C(c2cccc(OCc3ccccc3)c2)C[C@@H]2CC[C@H]1N2C(=O)NCCCOC(C)C	18µM*	21µM*	?	i	-7%	-4%
Cc1ccc(S(=O)(=O)N2CCC(=O)N(CCOC(=O)Nc3cccc(Cl)c3)CC2)cc1	21µM*	12µM*	i	i	-1%	-2%
CC(=O)OC[C@]12CCC(C)=C[C@H]1O[C@@H]1[C@H](O)[C@@H](OC(C)=O)[C@@]2(C)[C@]12CO2	0.016µM*	0.021µM*	?	?	?	0.21µM*
O=C1NC(=O)C(=Cc2ccc(Cl)cc2)C(=O)N1	5%	3%	i	nt	22%	0%
Cc1ccc(S(=O)(=O)Nc2ccc3ncccc3c2[N+](=O)[O-])cc1	?	-5%	21µM*	18µM*	-3%	-5%
COc1cc2c(cc1OC)[C@H]1C(=O)c3ccc4c(c3O[C@H]1CO2)C[C@@H](C(C)(C)O)O4	12µM*	15µM*	i	i	-4%	-2%
CCCCC1(CN2CCCC2=O)C(=O)NC(=O)NC1=O	-4%	10%	i	i	24%	13%
CN(C)c1ccc([N+](=O)[O-])c([N+](=O)[O-])c1	?	?	i	i	-16%	-4%
